Laboratory results as given in PubChem BioAssay (EPA / NIEHS).
Several values for one entry are separate records, joined by “and”; a condition that tells them apart may be missing. Equal entries are not always repeated. Inconclusive results are not listed. Activity calls are given as the source filed them. Rule for the calls, unless noted: active = hit-call score of the fitted dose curve at least 0.9, where 1 is the maximum; inconclusive = response in the unintended direction; inactive = score below 0.9.

Assays:
[1] = ATG_VDRE_CIS: Attagene CIS-FACTORIAL HepG2 Assay for human Vitamin D Receptor Element (VDRE) (AID 2282968; active = hit-call score of the fitted dose curve at least 0.9, where 1 is the maximum; inactive = score below 0.9); conditions: HepG2 VDRE cis-reporter transcription, actives raise or lower the signal
Method in brief: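 Measures endogenous factor activity through cis-element-driven reporter transcripts in transiently transfected HepG2. Cells are treated 24 h; reporter mRNA is quantified by RT-PCR and capillary electrophoresis; fitting is bidirectional.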

[2] = molecular target: Estrogen receptor (Homo sapiens) (UniProt P03372); experiment: ATG_ERa_TRANS: Attagene TRANS-FACTORIAL HepG2 Assay for human Estrogen Receptor alpha (ERa) (AID 2282970); conditions: HepG2 Attagene TRANS ERa GAL4 reporter, mRNA
Method in brief: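 Reporter transcripts were measured 24 h after dosing by RT-PCR with fluorescent primer extension and capillary electrophoresis. The system is transiently transfected HepG2 expressing exogenous NR-Gal4 chimeras driving GAL4-UAS reporters; DMSO is the baseline.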

[3] = molecular target: Steroid hormone receptor ERR1 (Homo sapiens) (UniProt P11474); experiment: ATG_ERRa_TRANS: Attagene TRANS-FACTORIAL HepG2 Assay for human Estrogen-Related Receptor alpha (ERRa) (AID 2282971); conditions: HepG2 Attagene TRANS reporter, ERRa transactivation
Method in brief: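 Reporter transcripts from ERRa-Gal4 chimera activity measured in transiently transfected human HepG2 cells 24 hours after dosing, using RT-PCR with 6-FAM primer extension, HpaI digestion and capillary electrophoresis; DMSO is baseline.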

[4] = molecular target: X-box-binding protein 1 (Homo sapiens) (UniProt P17861); experiment: ATG_Xbp1_CIS: Attagene CIS-FACTORIAL HepG2 Assay for human X-box Binding Protein 1 (XBP1) (AID 2282972; active = hit-call score of the fitted dose curve at least 0.9, where 1 is the maximum; inactive = score below 0.9); conditions: HepG2 XBP1 cis-element reporter, Attagene multiplex; actives raise or lower the signal
Method in brief: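 Multiplexed cis-reporter readout in transfected HepG2 liver cells. Exposure lasted 24 hours. Activity in either direction was fitted against DMSO as negative control and baseline.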

[5] = ATG_M_19_TRANS: Attagene TRANS-FACTORIAL HepG2 Assay for M19 Transcription Factor (Internal Marker) (AID 2282974); conditions: HepG2 Attagene TRANS-FACTORIAL M19 internal marker reporter
Method in brief: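 After transfection of HepG2 with GAL4-UAS-driven reporter constructs, cells are dosed for 24 h. Total RNA is reverse-transcribed, reporter sequences PCR-amplified and labelled, then HpaI-digested and sized by capillary electrophoresis.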

[6] = ATG_GAL4_TRANS: Attagene TRANS-FACTORIAL HepG2 Assay for GAL4 (Internal Marker) (AID 2282976); conditions: HepG2 Attagene TRANS GAL4 internal marker reporter
Method in brief: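 In transfected human HepG2 liver cells dosed 24 h, GAL4 reporter mRNA serves as a baseline marker. Detection by RT-PCR with fluorescent capillary electrophoresis, activity fitted upward relative to DMSO.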

[7] = molecular target: Nuclear receptor subfamily 1 group I member 3 (Homo sapiens) (UniProt Q14994); experiment: ATG_CAR_TRANS: Attagene TRANS-FACTORIAL HepG2 Assay for human Constitutive Androstane Receptor (CAR) (AID 2282969); conditions: HepG2 Attagene TRANS-FACTORIAL CAR reporter;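 note: activators raise reporter mRNA above DMSO so AC50 marks induction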
Method in brief: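 Signal is reporter mRNA induction relative to DMSO, measured 24 h after dosing by RT-PCR with fluorescent primer extension and capillary electrophoresis. Human HepG2 liver cells carried transiently transfected chimeric NR-Gal4/GAL4-UAS reporter constructs.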

[8] = molecular target: Androgen receptor (Homo sapiens) (UniProt P10275); experiment: ATG_AR_TRANS: Attagene TRANS-FACTORIAL HepG2 Assay for human Androgen Receptor (AR) (AID 2282973); conditions: HepG2 Attagene TRANS-FACTORIAL AR reporter transcription
Method in brief: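 Transcriptional activity of an exogenous AR–Gal4 fusion read as GAL4-UAS reporter transcript levels in transfected human HepG2 cells after 24 h dosing. Detection via RT-PCR, 6-FAM labelling, HpaI digest and capillary electrophoresis; increase over DMSO baseline.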

[9] = molecular target: Glucocorticoid receptor (Homo sapiens) (UniProt P04150); experiment: ATG_GR_TRANS: Attagene TRANS-FACTORIAL HepG2 Assay for human Glucocorticoid Receptor (GR) (AID 2282978); conditions: HepG2 Attagene TRANS GR reporter, mRNA transcription;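 note: activators score as hits since higher reporter transcript over DMSO is fitted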
Method in brief: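 Multiplexed TRANS reporter system, HepG2; 24 h exposure; RNA → oligo(dT) RT → reporter-specific PCR → 6-FAM primer extension → HpaI cut → CE fluorescence. Gain-of-signal vs DMSO.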

[10] = molecular target: Estrogen-related receptor gamma (Homo sapiens) (UniProt P62508); experiment: ATG_ERRg_TRANS: Attagene TRANS-FACTORIAL HepG2 Assay for human Estrogen-Related Receptor gamma (ERRg) (AID 2282977); conditions: HepG2 Attagene TRANS reporter, ERRg transactivation;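 note: hits increase reporter signal over DMSO so potencies reflect activators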
Method in brief: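 Readout: fluorescent reporter-mRNA fragments resolved by capillary electrophoresis after RT-PCR and HpaI cut. Cells: transiently transfected HepG2 carrying GAL4-UAS reporters driven by exogenous NR-Gal4 chimeras, dosed 24 h. Activity fitted upward relative to DMSO baseline.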

Measured: AC50

X-box-binding protein 1 (Homo sapiens), sequence (P17861 whole entry, looked up): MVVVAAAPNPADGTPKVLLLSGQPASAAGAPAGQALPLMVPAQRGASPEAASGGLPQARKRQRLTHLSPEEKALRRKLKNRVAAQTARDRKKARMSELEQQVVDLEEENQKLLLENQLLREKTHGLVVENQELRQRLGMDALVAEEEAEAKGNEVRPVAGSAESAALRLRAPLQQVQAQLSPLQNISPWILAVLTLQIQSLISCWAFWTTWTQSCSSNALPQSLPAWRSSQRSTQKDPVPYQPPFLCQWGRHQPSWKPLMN
Estrogen-related receptor gamma (Homo sapiens), sequence (P62508 whole entry, looked up, the tested form may be a part): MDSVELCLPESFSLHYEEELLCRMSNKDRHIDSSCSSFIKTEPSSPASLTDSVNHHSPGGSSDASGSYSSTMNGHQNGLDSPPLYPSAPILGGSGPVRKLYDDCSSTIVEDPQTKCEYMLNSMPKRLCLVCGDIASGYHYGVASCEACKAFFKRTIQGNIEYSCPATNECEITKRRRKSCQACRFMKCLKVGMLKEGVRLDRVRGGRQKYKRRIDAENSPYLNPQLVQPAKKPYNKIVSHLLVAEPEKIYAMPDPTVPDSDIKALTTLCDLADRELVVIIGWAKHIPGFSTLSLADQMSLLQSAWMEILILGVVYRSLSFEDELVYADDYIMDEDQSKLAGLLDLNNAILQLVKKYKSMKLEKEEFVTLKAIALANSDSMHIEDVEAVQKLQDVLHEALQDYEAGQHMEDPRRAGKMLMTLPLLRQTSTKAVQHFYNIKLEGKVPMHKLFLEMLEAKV
Estrogen receptor (Homo sapiens), sequence (P03372 whole entry, looked up, the tested form may be a part): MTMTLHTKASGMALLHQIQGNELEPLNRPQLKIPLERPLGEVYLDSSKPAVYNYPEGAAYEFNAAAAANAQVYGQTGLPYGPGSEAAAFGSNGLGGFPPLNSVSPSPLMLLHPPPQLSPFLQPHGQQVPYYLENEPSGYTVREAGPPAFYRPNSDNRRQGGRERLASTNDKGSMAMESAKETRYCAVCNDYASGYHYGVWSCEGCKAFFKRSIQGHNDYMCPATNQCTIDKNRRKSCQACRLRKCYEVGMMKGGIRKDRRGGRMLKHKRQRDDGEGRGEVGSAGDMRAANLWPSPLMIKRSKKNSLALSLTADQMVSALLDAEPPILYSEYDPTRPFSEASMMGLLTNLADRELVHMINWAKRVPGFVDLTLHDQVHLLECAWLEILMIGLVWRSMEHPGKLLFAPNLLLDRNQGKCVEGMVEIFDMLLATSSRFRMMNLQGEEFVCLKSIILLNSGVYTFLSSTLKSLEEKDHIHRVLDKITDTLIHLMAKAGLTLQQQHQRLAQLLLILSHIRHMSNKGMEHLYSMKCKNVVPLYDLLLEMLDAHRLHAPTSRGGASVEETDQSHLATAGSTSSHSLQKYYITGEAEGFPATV
Steroid hormone receptor ERR1 (Homo sapiens), sequence (P11474 whole entry, looked up, the tested form may be a part): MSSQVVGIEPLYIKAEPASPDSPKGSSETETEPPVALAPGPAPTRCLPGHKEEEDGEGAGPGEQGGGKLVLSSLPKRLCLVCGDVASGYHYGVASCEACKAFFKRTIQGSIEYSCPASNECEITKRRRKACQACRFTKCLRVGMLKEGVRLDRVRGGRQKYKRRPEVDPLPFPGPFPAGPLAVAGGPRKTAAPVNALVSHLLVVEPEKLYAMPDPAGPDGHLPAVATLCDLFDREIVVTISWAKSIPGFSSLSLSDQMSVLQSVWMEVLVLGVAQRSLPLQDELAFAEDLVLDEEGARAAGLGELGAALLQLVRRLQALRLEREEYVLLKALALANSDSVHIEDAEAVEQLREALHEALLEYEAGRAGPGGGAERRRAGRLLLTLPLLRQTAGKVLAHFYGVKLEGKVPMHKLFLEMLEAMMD
Androgen receptor (Homo sapiens), sequence (P10275 whole entry, looked up, the tested form may be a part): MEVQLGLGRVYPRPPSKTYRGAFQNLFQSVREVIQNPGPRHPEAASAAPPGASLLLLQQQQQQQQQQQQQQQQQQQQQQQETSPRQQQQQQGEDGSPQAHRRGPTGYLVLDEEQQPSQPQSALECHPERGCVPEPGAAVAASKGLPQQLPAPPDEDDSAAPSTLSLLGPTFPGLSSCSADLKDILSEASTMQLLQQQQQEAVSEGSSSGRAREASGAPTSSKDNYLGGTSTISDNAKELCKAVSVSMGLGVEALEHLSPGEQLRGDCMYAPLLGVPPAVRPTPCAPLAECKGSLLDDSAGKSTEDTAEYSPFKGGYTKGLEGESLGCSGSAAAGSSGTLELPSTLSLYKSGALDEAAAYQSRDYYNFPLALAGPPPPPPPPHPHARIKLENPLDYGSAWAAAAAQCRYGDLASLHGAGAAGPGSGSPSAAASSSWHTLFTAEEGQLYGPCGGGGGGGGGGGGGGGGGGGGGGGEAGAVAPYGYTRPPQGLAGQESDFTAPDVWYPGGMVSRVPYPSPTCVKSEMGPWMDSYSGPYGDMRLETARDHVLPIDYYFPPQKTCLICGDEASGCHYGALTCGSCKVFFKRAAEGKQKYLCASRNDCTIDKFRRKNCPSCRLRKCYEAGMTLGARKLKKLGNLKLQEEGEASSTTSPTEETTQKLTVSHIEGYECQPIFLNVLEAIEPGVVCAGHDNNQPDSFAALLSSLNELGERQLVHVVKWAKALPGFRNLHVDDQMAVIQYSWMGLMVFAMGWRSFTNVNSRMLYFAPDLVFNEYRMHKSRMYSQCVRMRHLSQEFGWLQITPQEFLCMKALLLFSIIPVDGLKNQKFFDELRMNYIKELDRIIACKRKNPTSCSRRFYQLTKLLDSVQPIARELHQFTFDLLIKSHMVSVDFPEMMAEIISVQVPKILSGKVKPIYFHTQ
Glucocorticoid receptor (Homo sapiens), sequence (P04150 whole entry, looked up): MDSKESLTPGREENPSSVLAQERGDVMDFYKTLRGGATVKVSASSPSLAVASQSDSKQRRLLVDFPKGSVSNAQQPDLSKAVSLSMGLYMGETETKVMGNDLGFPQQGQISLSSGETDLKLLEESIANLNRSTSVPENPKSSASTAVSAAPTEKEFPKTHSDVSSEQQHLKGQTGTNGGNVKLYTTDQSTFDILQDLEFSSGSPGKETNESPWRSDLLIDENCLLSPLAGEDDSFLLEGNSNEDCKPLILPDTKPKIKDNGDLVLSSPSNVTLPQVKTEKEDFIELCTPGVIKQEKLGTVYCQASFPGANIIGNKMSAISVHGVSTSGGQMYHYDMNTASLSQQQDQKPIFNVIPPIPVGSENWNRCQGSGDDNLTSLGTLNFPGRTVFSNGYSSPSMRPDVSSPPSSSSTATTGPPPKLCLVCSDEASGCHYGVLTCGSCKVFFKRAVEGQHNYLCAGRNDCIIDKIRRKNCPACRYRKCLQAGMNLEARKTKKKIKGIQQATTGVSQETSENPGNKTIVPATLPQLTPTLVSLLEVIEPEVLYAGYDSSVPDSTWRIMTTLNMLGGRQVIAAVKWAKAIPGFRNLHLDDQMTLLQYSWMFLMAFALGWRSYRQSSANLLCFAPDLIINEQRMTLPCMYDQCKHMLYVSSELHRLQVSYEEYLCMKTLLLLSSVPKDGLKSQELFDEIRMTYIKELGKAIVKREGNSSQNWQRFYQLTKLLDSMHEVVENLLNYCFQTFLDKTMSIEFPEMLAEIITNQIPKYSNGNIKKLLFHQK
Nuclear receptor subfamily 1 group I member 3 (Homo sapiens), sequence (Q14994 whole entry, looked up, the tested form may be a part): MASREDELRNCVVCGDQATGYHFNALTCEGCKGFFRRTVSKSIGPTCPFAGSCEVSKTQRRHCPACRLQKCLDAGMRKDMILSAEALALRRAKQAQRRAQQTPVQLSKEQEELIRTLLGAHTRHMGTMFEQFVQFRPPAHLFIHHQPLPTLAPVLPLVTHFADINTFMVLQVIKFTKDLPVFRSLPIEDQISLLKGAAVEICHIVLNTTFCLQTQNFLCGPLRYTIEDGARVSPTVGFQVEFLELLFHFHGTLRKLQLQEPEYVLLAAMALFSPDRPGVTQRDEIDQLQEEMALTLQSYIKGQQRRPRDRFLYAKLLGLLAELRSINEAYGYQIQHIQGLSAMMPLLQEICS

N#Cc1cccnc1
inactive: [1] | [2] | [3] | [4] | [5] | [6]

COP(=S)(OC)Oc1cc(Cl)c(I)cc1Cl
inactive: [7] | [8] | [5]
active: [1] 24.7 µM | [4] 38.6 µM

Nc1ccc(N)cc1
inactive: [1] | [7] | [4] | [5] | [6]

N#CCCC(Br)(C#N)CBr (stereo not drawn)
inactive: [2] | [3] | [5] | [9]
active: [1] 43.9 µM

ClCCN1CCOCC1
inactive: [1] | [2]

C=C(C)C(=O)OCCCCOC(=O)C(=C)C
inactive: [1] | [2] | [3] | [4] | [5] | [6]

CC(C)(C1CCC(O)CC1)C1CCC(O)CC1 (stereo not drawn)
active: [2] 11.2 µM
inactive: [1] | [4]

OC(Cc1ccccc1Cl)(Cn1cncn1)C1(Cl)CC1 (stereo not drawn)
inactive: [3] | [4] | [5] | [10] | [9]
active: [1] 26 µM | [2] 13.7 µM

N#Cc1ccncc1
inactive: [1] | [2] | [3] | [4] | [6] | [9]

C#CCOC(=O)/C=C(C)/C=C/CC(C)CCCC(C)C (stereo not drawn)
inactive: [1] | [2] | [4] | [6] | [9]

CCN(N=O)C(N)=O
inactive: [1] | [2] | [4] | [5] | [6] | [9]

CCC[CH2][Sn]([Cl])([Cl])[CH2]CCC
inactive: [5]
active: [1] 1.24 µM | [2] 1.86 µM | [4] 1.2 µM

CC(C)[C@@H](Nc1ccc(C(F)(F)F)cc1Cl)C(=O)OC(C#N)c1cccc(Oc2ccccc2)c1 (stereo partly drawn)
inactive: [2] | [4] | [5]
active: [1] 0.734 µM

O=C/C(Cl)=C(/Cl)C(=O)O
inactive: [4] | [10]
active: [1] 74.3 µM | [2] 156 µM

CCOP(=O)(OCC)OC(=CCl)c1ccc(Cl)cc1Cl
active: [1] 1.83 µM | [2] 26 µM
inactive: [4] | [5] | [6]

O=S(=O)(C(Cl)(Cl)Cl)C(Cl)(Cl)Cl
active: [1] 16.7 µM | [4] 15.4 µM
inactive: [2] | [5] | [6]

O=C(Cc1ccccc1)OCCc1ccccc1
inactive: [1] | [2] | [4] | [6] | [9]

CCOCn1c(-c2ccc(Cl)cc2)c(C#N)c(Br)c1C(F)(F)F
active: [1] 1.79 µM | [4] 2.71 µM
inactive: [2] | [9]

c1ccc2sc(SNC3CCCCC3)nc2c1
inactive: [1] | [2] | [4] | [5] | [9]

Cc1c([N+](=O)[O-])c(C)c([N+](=O)[O-])c(C(C)(C)C)c1[N+](=O)[O-]
active: [1] 1.84 µM | [2] 7.73 µM | [4] 100 µM
inactive: [5] | [10]

C1CCC(C2CCCCC2)CC1
inactive: [1] | [4]
active: [2] 27.9 µM

CC(=Cc1ccccc1)[N+](=O)[O-]
active: [4] 11.1 µM
inactive: [1] | [2] | [10]

O=C(O)c1cc(I)cc(I)c1I
inactive: [1] | [2] | [4] | [5] | [6] | [9]

O=NN1CCCCCC1
inactive: [1] | [2] | [4] | [8] | [6] | [9]

O=NN1CCOCC1
inactive: [1] | [2] | [4] | [6]

CN(C)CCN(C)C
inactive: [1] | [2] | [4] | [5] | [9]

C=C(C)C(=O)OCC(CC)CCCC (stereo not drawn)
inactive: [1] | [2] | [4] | [6] | [10]

O=C(NC(=O)c1c(F)cccc1F)Nc1cc(Cl)c(Oc2ncc(C(F)(F)F)cc2Cl)c(Cl)c1
inactive: [1] | [2] | [4] | [8] | [5]

CC(C)(C)c1ccc(CCOc2ncnc3ccccc23)cc1
inactive: [1] | [2] | [4] | [5]

O=S1OC[C@@H]2[C@H](CO1)[C@]1(Cl)C(Cl)=C(Cl)[C@@]2(Cl)C1(Cl)Cl (stereo partly drawn)
active: [1] 6.07 µM | [2] 3.77 µM | [4] 100 µM
inactive: [9]

[Cl][Sn]([c]1ccccc1)([c]1ccccc1)[c]1ccccc1
active: [1] 0.24 µM | [4] 0.242 µM
inactive: [2] | [8] | [10]

CC(=O)C(F)(F)C(F)(F)F
inactive: [1] | [2] | [4] | [8] | [6] | [9]

CCCCN(CCCC)C(=S)[S-].CCCCN(CCCC)C(=S)[S-].[Ni+2]
inactive: [1] | [2] | [4] | [5] | [6]

OC(c1ccc(Cl)cc1)(c1ccc(Cl)cc1)c1cccnc1
inactive: [1] | [2] | [4] | [8] | [5] | [6]

Cc1ccc2nc3sc(=O)sc3nc2c1
inactive: [2] | [9]
active: [1] 14.3 µM | [4] 6.96 µM

CCCCCCCCCCCCBr
inactive: [1] | [2] | [4] | [6] | [9]

C=CCc1ccccc1O
active: [2] 48.6 µM
not listed: [3] | [7] | [8]
inactive: all other assays above

COc1ccc([N+](=O)[O-])cc1O
inactive: [1] | [2] | [4] | [8] | [6] | [9]

CS(=O)(=O)c1ccc(C(=O)C2C(=O)CCCC2=O)c(Cl)c1COCC(F)(F)F
not listed: [3] | [7] | [8]
inactive: all other assays above

O=S(=O)(c1ccc(Cl)cc1)c1cc(Cl)c(Cl)cc1Cl
inactive: [2] | [4] | [6] | [9]
active: [1] 2.79 µM

O=C(CCl)Nc1ccccc1
inactive: [2] | [8]
active: [1] 43.7 µM | [4] 22 µM

O=S(=O)(Oc1ccc(Cl)cc1)c1ccc(Cl)cc1
inactive: [4] | [5] | [10] | [9]
active: [1] 10.4 µM | [2] 10.7 µM

C[N+](C)(C)Cc1ccccc1
inactive: [1] | [2] | [4] | [5] | [6]

O=S1(=O)OC(c2cc(Br)c(O)c(Br)c2)(c2cc(Br)c(O)c(Br)c2)c2ccccc21
inactive: [1] | [2] | [4] | [8]

CCOC(=O)OC1=C(c2cc(C)ccc2C)C(=O)NC12CCC(OC)CC2 (stereo not drawn)
inactive: [1] | [2] | [4] | [9]

OCC(c1ccc(Cl)cc1)c1ccc(Cl)cc1
inactive: [1] | [2] | [9]
active: [4] 56.3 µM

O=[N+]([O-])c1ccc(Nc2ccccc2)cc1
active: [1] 19.2 µM
inactive: [2] | [4] | [10] | [9]

CCCCCCCCCCCCN(C)C
active: [1] 33.4 µM | [4] 53.9 µM
inactive: [2] | [9]

N#Cc1ccc(Cl)cc1
inactive: [1] | [3] | [4] | [5] | [10]

Clc1ccc(C(Cl)(Cl)Cl)cn1
inactive: [1] | [2] | [9]

O=c1oc2ccccc2c(O)c1C(CC(O)c1ccc(-c2ccc(Br)cc2)cc1)c1ccccc1 (stereo not drawn)
inactive: [2] | [5] | [6]
active: [1] 22.4 µM and 8.54 µM | [9] 173 µM
